Read-out in assay [1]: Interleukin-8 (IL8), CXCL8 (gene 3576)
The assay is described as follows: BSK_3C_IL8: BioMAP Diversity Plus: 3C Assay for Interleukin-8 (IL8) Biomarker Activity (AID 2283020). Particulars: primary human endothelial cells (HUVEC); actives raise or lower the signal. In short, it runs like this:
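Using DMSO-treated wells as the baseline, bidirectional curve fitting was applied to ELISA-measured IL-8 from human umbilical vein endothelial cultures sampled 24 h after compound addition.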

Read-out in assay [2]: Thrombomodulin, THBD (gene 7056)
The assay is described as follows: BSK_3C_Thrombomodulin: BioMAP Diversity Plus: 3C Assay for Thrombomodulin Biomarker Activity (AID 2283029). The conditions noted are these: primary human endothelial cells (HUVEC); actives raise or lower the signal. The essentials:
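In a multiplexed primary-cell system, human umbilical vein endothelium received chemical and was assayed 24 h later for thrombomodulin by ELISA. Parallel cultures were SRB-stained (0.1% SRB after 10% TCA fixation, read at 560 nm) to flag cytotoxicity.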

Read-out in assay [3]: Urokinase-type plasminogen activator receptor (uPAR), PLAUR (gene 5329)
Put plainly: BSK_4H_uPAR: BioMAP Diversity Plus: 4H Assay for Urokinase-type plasminogen activator receptor (uPAR) Biomarker Activity (AID 2283030). Particulars: primary human endothelial cells (HUVEC); actives raise or lower the signal. In short, it runs like this:
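Primary human umbilical vein endothelial cells were exposed to chemical for 24 h before cell-surface uPAR was quantified by ELISA. Activity was fitted bidirectionally against the DMSO negative control baseline.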

Read-out in assay [4]: Vascular endothelial growth factor receptor 2 (Homo sapiens) (UniProt P35968)
The assay is described as follows: BSK_4H_VEGFRII: BioMAP Diversity Plus: 4H Assay for Vascular endothelial growth factor receptor 2 (VEGFR2) Biomarker Activity (AID 2283031).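 For AC50: cell-surface VEGFR2 protein level quantified by ELISA.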 Particulars: primary human endothelial cells (HUVEC); actives raise or lower the signal. The essentials:
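Primary human umbilical vein endothelial cells in the BioMAP 4H system were dosed with test chemical, and 24 h later VEGFRII was measured by ELISA. Activity was fitted bidirectionally against DMSO as negative control and baseline.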

Read-out in assay [5]: Monokine induced gamma interferon (MIG), CXCL9 (gene 4283)
Put plainly: BSK_CASM3C_MIG: BioMAP Diversity Plus: CASM3C Assay for Monokine induced gamma interferon (MIG) Biomarker Activity (AID 2283048).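 Note: MIG protein level measured by ELISA.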 The conditions noted are these: primary human coronary artery smooth muscle cells; actives raise or lower the signal.

Read-out in assay [6]: serum amyloid A (SAA), SAA1 (gene 6288)
The assay is described as follows: BSK_CASM3C_SAA: BioMAP Diversity Plus: CASM3C Assay for serum amyloid A (SAA) Biomarker Activity (AID 2283049).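 Note: SAA protein level quantified by ELISA.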 The conditions noted are these: primary human coronary artery smooth muscle cells; actives raise or lower the signal.

Read-out in assay [7]: Thrombomodulin, THBD (gene 7056)
Put plainly: BSK_CASM3C_Thrombomodulin: BioMAP Diversity Plus: CASM3C Assay for Thrombomodulin Biomarker Activity (AID 2283051).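 Note: thrombomodulin protein level measured by ELISA 24 h after dosing.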 Particulars: primary human coronary artery smooth muscle cells; actives raise or lower the signal.

Read-out in assay [8]: Vascular cell adhesion molecule 1 (VCAM1), VCAM1 (gene 7412)
Put plainly: BSK_CASM3C_VCAM1: BioMAP Diversity Plus: CASM3C Assay for Vascular cell adhesion molecule 1 (VCAM1) Biomarker Activity (AID 2283055).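 Note: VCAM-1 protein level quantified by ELISA on the cells.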 Particulars: primary human coronary artery smooth muscle cells; actives raise or lower the signal.

Read-out in the next assay: CD40, CD40 (gene 958)
Put plainly: BSK_SAg_CD40: BioMAP Diversity Plus: SAg Assay for CD40 Biomarker Activity (AID 2283088). Particulars: primary human HUVEC with PBMC; actives raise or lower the signal. The essentials:
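Human umbilical vein endothelial cells co-cultured with PBMC; CD40 levels measured by ELISA with fluorescence read-out 24 h after chemical dosing. Gain or loss of signal fitted bidirectionally against DMSO baseline.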

Read-out in assay [9]: Collagen I, COL1A1 (gene 1277)
Put plainly: BSK_hDFCGF_CollagenI: BioMAP Diversity Plus: hDFCGF Assay for Collagen I Biomarker Activity (AID 2284250). The conditions noted are these: primary human foreskin fibroblasts. The essentials:
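Readout: Collagen I by ELISA after 24 h compound treatment of primary human foreskin fibroblasts. Endpoint analysed for increases relative to DMSO; total protein by SRB in parallel wells flagged cytotoxicity.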

The nature of assay [10]: ATG_GLI_CIS: Attagene CIS-FACTORIAL HepG2 Assay for human Zinc Finger Protein GLI1 (AID 2282945). The conditions noted are these: HepG2, Attagene cis-factorial reporter mRNA, GLI element; actives raise or lower the signal. In short, it runs like this: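 Transiently transfected HepG2 cells report endogenous transcription factor activity via cis-element-driven reporter units. After 24 h compound exposure, reporter mRNA was measured by RT-PCR with capillary electrophoresis; bidirectional fitting against DMSO baseline.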

Assay [11] can be described thus: ATG_GRE_CIS: Attagene CIS-FACTORIAL HepG2 Assay for human Glucocorticoid Response Elements (GRE) (AID 2282947). The conditions noted are these: HepG2 GRE cis-reporter, Attagene multiplex mRNA; actives raise or lower the signal. In short, it runs like this: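 Read-out: fluorescent reporter-transcript fragments separated by capillary electrophoresis after RT-PCR. Transiently transfected HepG2 cells carrying cis-element-driven reporter units were dosed for 24 h; gain or loss of signal fitted against DMSO control.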

Assay [12] in a line: ATG_SREBP_CIS: Attagene CIS-FACTORIAL HepG2 Assay for human Sterol Regulatory Element Binding (SREBP) (AID 2282962). The conditions noted are these: HepG2 Attagene cis-factorial SREBP reporter, mRNA; actives raise or lower the signal. The essentials:
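Readout: fluorescent reporter-transcript peaks resolved by capillary electrophoresis after RT-PCR. Cells were human HepG2 carrying transfected cis-promoter reporter constructs, dosed for 24 h. Gain or loss of signal was fitted against DMSO controls.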

The target in assay [13] is Signal transducer and activator of transcription 3 (Homo sapiens) (UniProt P40763). The assay is described as follows: ATG_STAT3_CIS: Attagene CIS-FACTORIAL HepG2 Assay for human Signal Transducer and Activator of Transcription 3 (STAT3) (AID 2282963). The conditions noted are these: HepG2, Attagene cis-factorial STAT3 reporter transcription; actives raise or lower the signal. In short, it runs like this: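 Readout: fluorescent reporter mRNA fragments resolved by capillary electrophoresis. Setup: HepG2 transfected with MRTUs reporting endogenous transcription-factor activity, dosed 24 h. Gain or loss of signal fitted bidirectionally against DMSO control.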
Sequence of Signal transducer and activator of transcription 3 (Homo sapiens) (P40763 whole entry, looked up, the tested form may be a part): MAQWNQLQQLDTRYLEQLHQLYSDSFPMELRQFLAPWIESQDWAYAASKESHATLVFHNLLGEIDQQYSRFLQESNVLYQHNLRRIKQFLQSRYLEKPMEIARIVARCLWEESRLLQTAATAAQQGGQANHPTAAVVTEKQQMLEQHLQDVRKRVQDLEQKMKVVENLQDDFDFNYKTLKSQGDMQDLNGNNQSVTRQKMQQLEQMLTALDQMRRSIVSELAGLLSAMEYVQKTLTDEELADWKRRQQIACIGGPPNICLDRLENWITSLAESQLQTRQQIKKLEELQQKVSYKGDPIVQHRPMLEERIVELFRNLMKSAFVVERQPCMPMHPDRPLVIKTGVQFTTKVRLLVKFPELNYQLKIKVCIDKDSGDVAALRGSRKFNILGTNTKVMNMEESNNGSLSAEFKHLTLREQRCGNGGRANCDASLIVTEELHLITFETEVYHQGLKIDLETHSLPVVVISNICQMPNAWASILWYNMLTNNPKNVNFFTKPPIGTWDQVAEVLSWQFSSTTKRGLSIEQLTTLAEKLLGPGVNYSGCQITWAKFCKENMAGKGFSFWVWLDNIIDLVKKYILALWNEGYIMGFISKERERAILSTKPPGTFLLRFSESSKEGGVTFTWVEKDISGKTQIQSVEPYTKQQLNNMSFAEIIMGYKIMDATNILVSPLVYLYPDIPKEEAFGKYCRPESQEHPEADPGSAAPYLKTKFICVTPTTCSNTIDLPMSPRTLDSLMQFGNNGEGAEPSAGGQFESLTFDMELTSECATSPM

Assay [14] is described as follows: ATG_Oct_MLP_CIS: Attagene CIS-FACTORIAL HepG2 Assay for human Octamer-Binding Transcription Factor (Oct) (AID 2282993). Particulars: HepG2 Attagene cis-factorial Oct reporter, mRNA; actives raise or lower the signal. The essentials: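 Cells of the HepG2 line express promoter-controlled reporter sequences whose mRNA levels, after 24 h treatment, are measured by RT-PCR and capillary electrophoresis. Increases and decreases are scored relative to DMSO.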

The target of assay [15] is Nuclear receptor subfamily 1 group I member 2 (Homo sapiens) (UniProt O75469). The assay is described as follows: ATG_PXR_TRANS: Attagene TRANS-FACTORIAL HepG2 Assay for human Pregnane X Receptor (PXR) (AID 2283008; active = hit-call score of the fitted dose curve at least 0.9, where 1 is the maximum). The essentials: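 Trans-factorial format: exogenous NR-Gal4 fusion activity, not endogenous factor, in transfected human HepG2 liver cells. After 24 h dosing, RNA isolated, reverse-transcribed, amplified and resolved by capillary electrophoresis; induction scored versus DMSO.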
Sequence of Nuclear receptor subfamily 1 group I member 2 (Homo sapiens) (O75469 whole entry, looked up, the tested form may be a part): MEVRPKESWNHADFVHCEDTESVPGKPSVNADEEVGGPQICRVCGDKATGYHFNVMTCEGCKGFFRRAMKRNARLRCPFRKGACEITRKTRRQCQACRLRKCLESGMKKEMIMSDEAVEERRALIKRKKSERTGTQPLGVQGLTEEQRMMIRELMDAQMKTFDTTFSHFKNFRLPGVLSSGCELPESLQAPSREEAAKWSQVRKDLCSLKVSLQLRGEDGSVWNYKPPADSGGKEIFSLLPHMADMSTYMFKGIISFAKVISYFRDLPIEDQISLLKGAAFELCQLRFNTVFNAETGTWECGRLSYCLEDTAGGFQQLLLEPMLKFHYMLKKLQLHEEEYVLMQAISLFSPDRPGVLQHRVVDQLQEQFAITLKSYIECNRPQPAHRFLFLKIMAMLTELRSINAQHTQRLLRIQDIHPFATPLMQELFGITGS

Assay [16] can be described thus: ATG_M_06_TRANS: Attagene TRANS-FACTORIAL HepG2 Assay for M06 Transcription Factor (Internal Marker) (AID 2282983; active = hit-call score of the fitted dose curve at least 0.9, where 1 is the maximum;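 note: reporter transcript level by RT-PCR then capillary electrophoresis fluorescence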). The conditions noted are these: HepG2 Attagene TRANS M06 internal marker reporter. The essentials:
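In this multiplexed HepG2 system, compounds are incubated 24 h with cells carrying GAL4-UAS reporter units. Reporter RNA is amplified and resolved by capillary electrophoresis, and induction is scored against DMSO.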

In assay [17] the target is human Peroxisome Proliferator-activated Receptor alpha (PPARa), PPARA (gene 5465) (UniProt Q07869). The assay is described as follows: ATG_PPARa_TRANS: Attagene TRANS-FACTORIAL HepG2 Assay for human Peroxisome Proliferator-activated Receptor alpha (PPARa) (AID 2283001; active = hit-call score of the fitted dose curve at least 0.9, where 1 is the maximum). In short, it runs like this: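 Transient HepG2 transfection, GAL4-UAS reporters, NR-Gal4 chimeras; 24 h compound exposure. Readout: reporter transcripts by RT-PCR, 6-FAM primer extension, HpaI digest, capillary electrophoresis. Positive direction vs DMSO baseline.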
Sequence of human Peroxisome Proliferator-activated Receptor alpha (PPARa), PPARA (gene 5465) (Q07869 whole entry, looked up, the tested form may be a part): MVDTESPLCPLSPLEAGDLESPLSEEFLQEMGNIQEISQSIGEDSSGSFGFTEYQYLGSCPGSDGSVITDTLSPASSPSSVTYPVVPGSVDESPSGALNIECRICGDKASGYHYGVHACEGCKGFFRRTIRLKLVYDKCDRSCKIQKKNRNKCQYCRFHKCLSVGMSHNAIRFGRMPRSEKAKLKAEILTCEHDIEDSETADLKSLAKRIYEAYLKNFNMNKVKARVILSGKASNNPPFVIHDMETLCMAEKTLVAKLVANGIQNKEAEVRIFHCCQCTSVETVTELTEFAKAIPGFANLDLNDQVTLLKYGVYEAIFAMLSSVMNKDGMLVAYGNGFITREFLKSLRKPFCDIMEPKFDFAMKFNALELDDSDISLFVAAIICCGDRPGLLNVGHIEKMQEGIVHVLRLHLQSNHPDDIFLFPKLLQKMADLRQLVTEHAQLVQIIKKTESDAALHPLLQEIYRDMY

Assay [18] can be described thus: ACEA_ER_AUC_viability: ACEA Biosciences xCELLigence Real-Time Cell Analysis on Estrogen Receptor Agonism for Viability (AID 2283782; active = hit-call score of the fitted dose curve at least 0.9, where 1 is the maximum;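 note: hit means loss of impedance signal meaning reduced cell growth or viability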). The essentials:
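Read-out: real-time electrical impedance (RT-CES) area under curve, loss of signal taken as reduced viability, normalized to DMSO baseline. T-47D cells, charcoal-stripped serum medium, compounds up to 100 uM final, continuous exposure, 80 h.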

Assay [19] can be described thus: ATG_FoxO_CIS: Attagene CIS-FACTORIAL HepG2 Assay for human Forkhead box O (FoxO) (AID 2282943). The conditions noted are these: HepG2 Attagene cis-reporter, FoxO element, mRNA; actives raise or lower the signal. In short, it runs like this:
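HepG2 cells transiently transfected with cis-element-driven reporter units report endogenous FoxO activity. After 24 h chemical exposure, reporter mRNA quantified by RT-PCR, fluorescent labeling, HpaI digestion and capillary electrophoresis; bidirectional fit versus DMSO.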

“And” between values parts separate entries of the source, which are not always exact repeats. Identical values can stand only once. Results filed as inconclusive are left out. The source holds several records for some structures; these can differ, active in one and inactive in another. The source made the active and inactive calls. Rule for the calls, unless noted: active = hit-call score of the fitted dose curve at least 0.9, where 1 is the maximum; inactive = score below 0.9.

As usually defined, the AC50 is the concentration giving half of the maximal activity seen. Take `COc1ccccc1Oc1c(NS(=O)(=O)c2ccc(C(C)(C)C)cc2)nc(-c2ncccn2)nc1OCCO`: the result in assay [1], in assay [2], in assay [3], in [4], in assay [5] and in assay [6] was inactive. For the same compound, the outcome in assay [7] is “inactive”; in assay [8], “inactive”; with CD40, CD40 (gene 958), “inactive”; in assay [9], “inactive”. The AC50 was 3.97 µM (active) in assay [6]; 7.25 µM (active) in assay [7]; 10 µM (active) in assay [8]; 20 µM (active) with CD40, CD40 (gene 958).
In the case of `Cc1ccnc(N)c1`, the compound was classed as inactive in assay [10], in [11], in [12], in [13], in assay [14] and in assay [15].
With `CC(C)C1OCCN1CCOC(=O)NCCCCCCNC(=O)OCCN1CCOC1C(C)C` (centres undefined), the result in assay [1], in [2], in assay [3], in assay [4], in assay [5] and in [6] was inactive. The outcome in [7] was “inactive”; in assay [8] it was “inactive”; in the assay with CD40, CD40 (gene 958), “inactive”; in assay [9], “inactive”. Also, the results for the AC50 in assay [4] and in assay [9] were 33 µM (active) and 1.44 µM (active), respectively.
Take `CC/C=C\CCCCCO`: the result in assay [10], in [11], in assay [12], in assay [13], in assay [16] and in assay [14] was inactive. Besides, the result in assay [17], in assay [15] and in assay [18] was inactive.
`OC(C(F)(F)F)(C(F)(F)F)C(O)(C(F)(F)F)C(F)(F)F`: the AC50 in assay [1] is 39.9 µM (active) and 45.7 µM (active); in [2] it was 48 µM (active); in [3], 12.7 µM (active) and 15.4 µM (active); in assay [4], 30 µM (active) and 20.5 µM (active); in assay [5], 39.8 µM (active) and 30 µM (active); in [7], 30 µM (active). For the same compound, the AC50 is 30 µM (active) in [8]; 35.2 µM (active) and 28.6 µM (active) with CD40, CD40 (gene 958); 30 µM (active) in assay [9]. For the same compound, the result in assay [2], in assay [6], in assay [7] and in [9] was inactive.
In the case of `CCCCCCOC(=O)CCCCCCCC(=O)OCCCCCC`, the compound was called inactive in [19], in assay [10], in assay [11], in assay [12], in [13] and in [16]. Moreover, the compound was called inactive in assay [17] and in assay [15]. Besides, the AC50 in assay [18] was 50 µM (active).
With `CC(COc1ccccc1)N(CCCl)Cc1ccccc1` (centres undefined), the AC50 in assay [18] was 88.7 µM (active).
